Bioassay records (PubChem BioAssay)
An excerpt weighted towards active compounds, which were near 8.1% of everything screened.
KB-V1 cytotox – KB-V1 MDR subline cytotoxicity; KB-V1 MDR cells viability, CellTiter-Glo, 72 h; Potency, µM (doses to about 46.1 µM), actives largely listed as cytotoxic; 400,000 compounds, 3.4% hits; further: nearly all actives have a fitted effect of over 60% in size
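Cytotoxicity via CellTiter-Glo luminescence after 72 h compound exposure at 37 degrees C. Cells: drug-selected KB-V1 line, DMEM phenol-red free plus 10% FBS. Compounds tested at multiple concentrations; normalized data fitted to concentration-effect curves.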
ELG1 repair inh – blocks ELG1-dependent DNA repair in HEK293T cells; HEK293T ELG1-luciferase reporter, luminescence, 16 h; DNA damage induced by 5-fluorouridine; Potency, µM (titrated, usually from 46.1 µM), most hits filed as inhibitors; 330,000 compounds, 2.3% hits; AID 504467; further: nearly all actives have a fitted effect of over 55% in size
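Cells (2,000 per well) received 5-fluorouridine plus test compound or DMSO and were incubated 16 hr at 37 °C, 5% CO2. Luciferase activity was read by luminescence 30 min after ONE-Glo addition; signal suppression marked inhibition of damage-induced ELG1 function.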
SW480 rereplic – DNA re-replication induction in SW480 cells. Potency, µM (highest dose often 46.1 µM), hits mostly activators. AID 624297. SW480 DNA re-replication, Hoechst DNA content imaging, 48 h. 340,000 compounds, 1.8% hits; further: nearly all actives have a fitted effect of over 55% in size
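Image-based DNA-content assay: after two days of treatment, nuclei were labelled with the DNA dye Hoechst and imaged, and hits were compounds raising the count of nuclei showing high fluorescence intensity.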
KB-3-1 tox – kills parental KB-3-1 adenocarcinoma cells | KB-3-1 viability, CellTiter-Glo ATP luminescence, 72 h | Potency, µM (highest dose often 46.1 µM), actives largely listed as cytotoxic | 400,000 compounds, 1.4% hits | AID 1347075; further: nearly all actives have a fitted effect of over 60% in size
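Viability of parental KB-3-1 cells, measured by CellTiter-Glo luminescence, followed a 72 h incubation at 37 °C with pinned compounds in phenol-red-free DMEM containing 10% FBS.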
MCF10A rerep – induces DNA re-replication in MCF 10a normal breast cells; MCF 10A DNA re-replication, Hoechst nuclear intensity, 48 h; Potency, µM (titrated, usually from 46.1 µM), actives largely listed as activators; 350,000 compounds, 2.9% hits; AID 624296; further: nearly all actives have a fitted effect of over 50% in size
Numbers stand for hits; [ ] = another dose, or the depositor's remark. The call rests on the fitted dose curve; in most records, active means well fitted curve in the direction sought with a large enough effect; inconclusive means small, poorly fitted or top-dose-only effect, or another doubt; inactive means no such curve, though single readings can be large; an effect the other way counts as inactive or inconclusive.

Results for Nc1cc2c3c(cccc3c1)C(=O)N(CCN1CCCC1)C2=O ?
KB-V1 cytotox: 23µM; ELG1 repair inh: inconclusive; SW480 rereplic: 15µM; KB-3-1 tox: inconclusive; MCF10A rerep: inconclusive

Results for CNC(=S)N1CCN(c2nc(-c3cccc(OC)c3)cs2)CC1 ?
KB-V1 cytotox: inactive; ELG1 repair inh: inactive; SW480 rereplic: inconclusive; KB-3-1 tox: inactive; MCF10A rerep: inactive

How did CCOC(=O)Cc1csc2nc(-c3ccccc3)nn12 do in these assays?
KB-V1 cytotox: inactive; ELG1 repair inh: inactive; SW480 rereplic: inactive; KB-3-1 tox: inactive; MCF10A rerep: inactive

What do the screens show for `O=C(Cc1ccc(F)cc1)N/N=C/c1ccccn1`?
KB-V1 cytotox: inactive; ELG1 repair inh: inactive; SW480 rereplic: inactive; KB-3-1 tox: inactive; MCF10A rerep: inactive

What do the screens show for `COCc1cc([C@@H]2C[C@H]3CN(c4ccccc4)C(=O)[C@]34CCCN24)ccc1OC`?
KB-V1 cytotox: inactive; ELG1 repair inh: 14.6µM; SW480 rereplic: inactive; KB-3-1 tox: inactive; MCF10A rerep: inactive

How did CCCCc1ccc(C2C3=C(CC(C)(C)CC3=O)NC3=C2C(=O)c2ccccc23)cc1 (stereo not drawn) do in these assays?
KB-V1 cytotox: 16µM; ELG1 repair inh: inactive; SW480 rereplic: inactive; KB-3-1 tox: inconclusive; MCF10A rerep: inactive

How did O=C1/C(=C/c2cccc([N+](=O)[O-])c2)CSc2ccc(Cl)cc21 do in these assays?
KB-V1 cytotox: inactive; ELG1 repair inh: inactive; SW480 rereplic: inactive; KB-3-1 tox: inactive; MCF10A rerep: inactive

How did C[C@@H]1CN([C@@H](C)CO)C(=O)c2cc(Br)cnc2O[C@H]1CN(C)C(=O)C1CC1 do in these assays?
KB-V1 cytotox: inconclusive; KB-3-1 tox: inactive

Results for O=C1N[C@@H](c2ccccc2)COC(=O)[C@H](Cc2ccc(F)cc2)CC/C=C/C[C@@H]1CC(=O)N(CCO)Cc1ccccc1 ?
KB-V1 cytotox: inconclusive; ELG1 repair inh: inconclusive; SW480 rereplic: inactive; KB-3-1 tox: inconclusive; MCF10A rerep: inconclusive

How did CCc1nc2oc3ccccc3c(=O)c2c(=O)n1-c1ccccc1 do in these assays?
KB-V1 cytotox: 15µM; ELG1 repair inh: inconclusive; SW480 rereplic: inactive; KB-3-1 tox: inactive; MCF10A rerep: inactive

How did COc1ccc(C2c3ccc4ccccc4c3Oc3ncn(CCO)c(=N)c32)cc1 (stereo not drawn) do in these assays?
KB-V1 cytotox: inactive; ELG1 repair inh: inactive; SW480 rereplic: inconclusive; KB-3-1 tox: inactive; MCF10A rerep: inconclusive

How did Cc1cc(C)n(-c2nc3ccccc3nc2N2CCCCCC2)n1 do in these assays?
KB-V1 cytotox: inactive; ELG1 repair inh: inactive; SW480 rereplic: inactive; KB-3-1 tox: inactive; MCF10A rerep: inactive

What do the screens show for `CC(C)CNC(=O)c1coc(=O)c(Br)c1`?
KB-V1 cytotox: inconclusive; ELG1 repair inh: inconclusive; SW480 rereplic: inconclusive; KB-3-1 tox: 6.3µM; MCF10A rerep: 21µM

Results for CCCCNS(=O)(=O)c1ccc(NC(=O)C(Sc2ccccc2)c2ccccc2)cc1 (stereo not drawn) ?
KB-V1 cytotox: inconclusive; ELG1 repair inh: 18.4µM; SW480 rereplic: inconclusive; KB-3-1 tox: inconclusive; MCF10A rerep: inconclusive

Results for Cc1ccc2cc(C3C(C#N)=C(N)Oc4c3ccc3cccnc43)c(=O)[nH]c2c1 (stereo not drawn) ?
KB-V1 cytotox: inactive; ELG1 repair inh: inactive; SW480 rereplic: inconclusive; KB-3-1 tox: inactive; MCF10A rerep: inconclusive

Results for COc1ccc(Cl)cc1NC(=O)CSc1nc(N2CCOCC2)nc(N2CCOCC2)n1 ?
ELG1 repair inh: 26µM; SW480 rereplic: inactive; MCF10A rerep: inactive

How did Nc1c(C(=O)Nc2ccccc2F)sc2nc3c(cc12)CCCCCC3 do in these assays?
KB-V1 cytotox: 6.5µM; KB-3-1 tox: 13µM

What do the screens show for `COc1ccc(S(=O)(=O)N2CCCC2CNC(=O)C(=O)NCc2ccccc2)cc1` (stereo not drawn)?
KB-V1 cytotox: inconclusive; ELG1 repair inh: inconclusive; SW480 rereplic: inactive; KB-3-1 tox: inconclusive; MCF10A rerep: inactive

Results for CCN(CC)S(=O)(=O)c1cccc(C(=O)N/N=C/c2ccc(O)c(O)c2O)c1 ?
KB-V1 cytotox: inactive; ELG1 repair inh: inactive; SW480 rereplic: inactive; KB-3-1 tox: inactive; MCF10A rerep: inactive

What do the screens show for `CCN1CCN(c2cc(-c3ccccc3)nc3cc(-c4cccc(F)c4)nn23)CC1`?
KB-V1 cytotox: inconclusive; ELG1 repair inh: 23µM; SW480 rereplic: inconclusive; KB-3-1 tox: inconclusive; MCF10A rerep: 10µM

What do the screens show for `CC(C)Oc1ccc(C(=O)NC2(C(F)(F)F)NC(=O)N(CCCc3ccccc3)C2=O)cc1` (stereo not drawn)?
KB-V1 cytotox: 9.2µM; ELG1 repair inh: inactive; SW480 rereplic: inconclusive; KB-3-1 tox: inconclusive; MCF10A rerep: inactive

How did CCN(CC)CCNC(=O)COc1ccc(Cl)cc1 do in these assays?
SW480 rereplic: inactive; MCF10A rerep: inactive

What do the screens show for `CC1CCCCC1NC(=O)NC(=O)CCl` (stereo not drawn)?
KB-V1 cytotox: inactive; ELG1 repair inh: 20.6µM; SW480 rereplic: 6.51µM; KB-3-1 tox: inconclusive; MCF10A rerep: inconclusive

What do the screens show for `COc1ccc(C(C)(C)C)cc1NC(=O)CCc1c(C)noc1C`?
KB-V1 cytotox: inactive; ELG1 repair inh: inactive; SW480 rereplic: inconclusive; KB-3-1 tox: inactive; MCF10A rerep: inactive

What do the screens show for `Cc1cc(NC(=O)c2cc(-c3ccncc3)nc3c(C)cccc23)no1`?
KB-V1 cytotox: 3.66µM; ELG1 repair inh: 9.2µM; SW480 rereplic: 6.51µM; KB-3-1 tox: 3.26µM; MCF10A rerep: inconclusive

How did CCOc1ccc(CCNC(=O)c2ccc(CS(=O)Cc3ccccc3Cl)o2)cc1 (stereo not drawn) do in these assays?
KB-V1 cytotox: inactive; ELG1 repair inh: 23.1µM; SW480 rereplic: inconclusive; KB-3-1 tox: inactive; MCF10A rerep: inactive

What do the screens show for `Cc1nc2c3ccccc3nc(NNC(=O)CCC(=O)O)n2n1`?
KB-V1 cytotox: inactive; KB-3-1 tox: inactive

Results for Cc1[nH]n(C)c(=O)c1C(=O)c1c(-c2ccccc2Cl)noc1C ?
KB-V1 cytotox: inactive; ELG1 repair inh: inactive; SW480 rereplic: inconclusive; KB-3-1 tox: inactive; MCF10A rerep: 26µM

What do the screens show for `O=C(O)c1cccc(Nc2ncnc3scc(-c4ccccc4)c23)c1`?
KB-V1 cytotox: inactive; KB-3-1 tox: inactive

How did C[C@@H]1CN([C@@H](C)CO)C(=O)c2cc(Br)cnc2O[C@@H]1CN(C)Cc1ccc(Oc2ccccc2)cc1 do in these assays?
KB-V1 cytotox: inconclusive; KB-3-1 tox: inactive

How did COc1ccc(COc2ccsc2C(=O)Nc2ccc(Cl)cc2)cc1 do in these assays?
KB-V1 cytotox: 9.2µM; ELG1 repair inh: inactive; SW480 rereplic: inconclusive; KB-3-1 tox: inactive; MCF10A rerep: 18.4µM

How did CC(C(=O)NC(=O)NC1CCCCC1)N1CCN(c2ccc(O)cc2)CC1 (stereo not drawn) do in these assays?
KB-V1 cytotox: 23µM; ELG1 repair inh: inactive; SW480 rereplic: inactive; KB-3-1 tox: inactive; MCF10A rerep: inactive
